Measurements: PubChem BioAssay (NCATS)
Unmarked numbers belong to inactive results. Records with an inconclusive call do not appear. Active and inactive are the calls of the source. Unless noted, calls come from the whole dose curve; as a rule, active = well fitted curve in the direction sought with a large enough effect; inconclusive = small, poorly fitted or top-dose-only effect, or another doubt; inactive = no such curve, though single readings can be large; an effect the other way counts as inactive or inconclusive.

Assays:
[1] = molecular target: Lysosomal acid glucosylceramidase (Homo sapiens) (UniProt P04062); assay: Glucocerebrosidase-p2 (AID 348; in the data active = potency below about 10 µM; note: potency is the fitted concentration of half-maximal effect); conditions: purified GBA, blue fluorogenic substrate, 40 min
Method in brief: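 Normal human glucocerebrosidase (0.2 nM) with blue fluorogenic substrate (80 uM final) in citrate/phosphate pH 5.9 with 10mM sodium taurocholate, 0.01% tween-20; 40 min RT, NaOH/glycine stop; fluorescence Ex 365/Em 440; AC50 from a titration from 0.6 nM upwards.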

[2] = AP1 Signaling Pathway (AID 357; active = well fitted curve in either direction with a large enough effect, not every such curve was filed as active;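 note: ME-180 reporter cells stimulated with EGF at its EC50 level; % is set by controls: 0 for no effect and ±100 for the full control effect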); conditions: ME-180 AP-1-bla reporter, EGF-induced, beta-lactamase ratio, 5 h; at 7.69 µM (top of the series) unless noted
Method in brief: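 Beta-lactamase reporter under AP-1 response element, ME-180 background. Stimulus: EC50 EGF. Compound exposure 5 h, 37 °C. Detection: CCF4, 2.5 h RT, 460/530 nm. Values: AC50 from titration.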

[3] = molecular target: Cytochrome P450 1A2 (Homo sapiens) (UniProt P05177); assay: p450-cyp1a2 (AID 410; calls by dose curve; note: potency is the fitted concentration of half-maximal effect;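 for activity change, negative = inhibition: -100% = full effect of reference inhibitor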); conditions: recombinant CYP1A2, luciferin-ME demethylation, luminescence; series mostly up to 57 µM
Method in brief: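 Luminescent demethylation readout: Luciferin-ME (100uM, equal to Km) turned over by 20nM CYP1A2 for 60 min at room temperature after NADPH regeneration addition, following 10 min compound preincubation. Normalization used 57 uM furafylline as full inhibition.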

[4] = NFAT Signaling Pathway (AID 444; active = well fitted curve in either direction with a large enough effect, not every such curve was filed as active;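 note: carbachol stimulus at about its EC50 of 1 µM final; % is set by controls: 0 for no effect and ±100 for the full control effect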); conditions: Jurkat NFAT-bla M1, carbachol, beta-lactamase ratio, 5 h; at 7.69 µM (top of the series) unless noted
Method in brief: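 Jurkat cells with NFAT-driven β-lactamase reporter and co-expressed M1 receptor, stimulated with carbachol (final 1 uM, ~EC50), compound titration, 5 h at 37 °C. CCF4 loaded 1 h at RT; 460/530 nm ratio gave %activity and AC50.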

[5] = Stat Signaling Pathway (AID 446; active = well fitted curve in either direction with a large enough effect, not every such curve was filed as active;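 note: ME-180 cervical cancer cells given 40 pM IL-6 alongside compound; SIE-controlled beta-lactamase reporter measured as 460/530 nm FRET emission ratio; % is set by controls: 0 for no effect and ±100 for the full control effect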); conditions: ME-180 (cervical carcinoma) SIE beta-lactamase reporter, IL-6 stimulated, 5 h; at 7.69 µM (top of the series) unless noted
Method in brief: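 Compound effects on IL-6-induced STAT reporter activity were measured in ME-180 cells. After overnight culture, cells were co-treated with 40 pM IL-6 for 5 hrs before beta-lactamase substrate loading at room temperature.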

[6] = molecular target: Glucocorticoid receptor (Homo sapiens) (UniProt P04150); assay: GR-GFP Redistribution (AID 450;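 active = compounds whose dose series gives a full or clear partial fitted curve of increased nuclear translocation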; note: potency is the fitted concentration of half-maximal effect); conditions: U2OS GR-GFP nuclear translocation, laser cytometry, 2 h
[7] = molecular target: Glucocorticoid receptor (Homo sapiens) (UniProt P04150); assay: GR-EFC Redistribution (AID 451; calls by dose curve; note: potency is the fitted concentration of half-maximal effect); conditions: CHO-K1 GR-EFC translocation, beta-gal luminescence, 2 h
Method in brief: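 CHO-K1 cells expressing nuclear EA and GR-ED fragments of b-gal; compounds titrated up to 46 uM final, 2 h at 37 C. GR nuclear translocation read as complemented b-gal luminescence after 1 h RT detection.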

[8] = molecular target: Mitogen-activated protein kinase 10 (Mus musculus) (UniProt Q61831); assay: JNK3 AlphaScreen Assay (AID 530; active = well fitted curve in either direction with a large enough effect, not every such curve was filed as active;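 note: kinase came from lysate of stimulated human HepG2 cells; signal reports phosphorylation of biotinylated GST-cJun 1-79 at Ser73 with 10 µM ATP; % is set by controls: 0 for no effect and ±100 for the full control effect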); conditions: JNK3 lysate, c-Jun phosphorylation; series mostly up to 57.1 µM
Method in brief: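 Activity was read by AlphaScreen after JNK3-containing HepG2 lysate (cytokine pre-activated) phosphorylated biotinylated GST-cJun with 10 uM ATP at room temperature. Phospho-Ser73 cJun antibody with Protein-A acceptor beads provided detection.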

[9] = molecular target: Cytochrome P450 3A4 (Homo sapiens) (UniProt P08684); assay: qHTS Assay for Activators of Cytochrome P450 3A4 (AID 885); conditions: recombinant CYP3A4, Luciferin-PPXE luminescence, 60 min; series mostly up to 57.1 µM; note: nearly all actives have a fitted effect of over 65% in size; note: potency is the fitted concentration of half-maximal effect
Method in brief: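 CYP3A4 activity: Luciferin-PPXE O-dealkylation, 25uM substrate, 200mM KPO4, RT throughout. Read-out is luciferase luminescence; higher values reflect activation.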

[10] = molecular target: Dual specificity protein kinase CLK4 (Homo sapiens) (UniProt Q9HAZ1); assay: qHTS Assay for Inhibitors of CDC-like Kinase 4 (Kinase-Glo Assay) (AID 1770); conditions: recombinant Clk4, Kinase-Glo ATP depletion luminescence; series mostly up to 66.7 µM; note: nearly all actives have a fitted effect of over 65% in size; note: potency is the fitted concentration of half-maximal effect
Method in brief: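 Luminescent ATP-depletion read-out (Kinase-Glo) after 4.5 h room-temperature reaction of Clk4 (25 nM final) with RS peptide (100 uM) and ATP (1 uM), pH 7.5 Tris buffer with MgCl2 and DTT.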

[11] = molecular target: Dual specificity protein kinase CLK4 (Homo sapiens) (UniProt Q9HAZ1); assay: qHTS Assay for Inhibitors of CDC-like Kinase 4 (ADP-Glo Assay) (AID 1771); conditions: recombinant CLK4, ADP-Glo luminescence; series mostly up to 80 µM; note: nearly all actives have a fitted effect of over 70% in size; note: potency is the fitted concentration of half-maximal effect
Method in brief: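 ADP production was read by ADP-Glo luminescence after residual ATP depletion, following 1 h room-temperature reaction of 25 nM Clk4, 1 uM ATP and 100 uM RS peptide with MgCl2, EGTA, DTT and Triton X-100.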

[12] = molecular target: Dual specificity protein kinase CLK4 (Homo sapiens) (UniProt Q9HAZ1); assay: qHTS Assay for Inhibitors of CDC-like Kinase 4 (ADP-FP Assay) (AID 1795); conditions: Transcreener ADP fluorescence polarization; series mostly up to 50 µM; note: nearly all actives have a fitted effect of over 60% in size; note: potency is the fitted concentration of half-maximal effect
Method in brief: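 Kinase activity was measured as ADP production using Transcreener orange tracer (4 nM) and ADP antibody (1 ug/mL) fluorescence polarization, with ADP calculated from a calibration curve. The 1 h reaction contained 6.25 nM Clk4, 1 uM ATP and 100 uM RS peptide at pH 7.5 with Mg2+.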

[13] = molecular target: Ubiquitin carboxyl-terminal hydrolase 1 (Homo sapiens) (UniProt O94782); assay: Inhibitors of USP1/UAF1: Pilot qHTS (AID 504865); conditions: purified USP1/UAF1, Ub-rhodamine cleavage fluorescence; series mostly up to 54.9 µM;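 note: rhodamine fluorescence freed from ubiquitin-rhodamine substrate followed over time; top concentration of the series differs between compounds; % is set by controls: 0 for no effect and ±100 for the full control effect; nearly all actives have a fitted effect of over 35% in size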
Method in brief: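 Deubiquitinase activity followed as kinetic rhodamine fluorescence release from 150 nM Ub-Rho. 1 nM USP1/UAF1 with compound, after 15 min room-temperature preincubation, in HEPES pH 7.8 buffer containing TCEP, EDTA, BSA and Tween-20.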

[14] = Primary qHTS for small molecule stabilizers of the endoplasmic reticulum resident proteome: Secreted ER Calcium Modulated Protein (SERCaMP) assay (AID 1508630); conditions: SH-SY5Y GLuc-SERCaMP (Gaussia luciferase released on ER calcium loss) secretion, thapsigargin, luminescence; series mostly up to 38.4 µM; note: % is set by controls: 0 for no effect and ±100 for the full control effect
Method in brief: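 The SH-SY5Y reporter protocol was run at 3 concentrations up to 38.3 uM (primary) or 11 concentrations (follow-up): 16 h compound, 100 nM thapsigargin for 4 h, then extracellular luciferase luminescence.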

[15] = molecular target: 3',5'-cyclic-AMP phosphodiesterase 4B (Homo sapiens) (UniProt Q07343); assay: qHTS Assay for Inhibitors of PDE-IV (AID 607; active = well fitted activation curve with a large enough effect in the main read-out, with a control signal flat, not every such curve was filed as active; note: % of control where 0% means no effect); conditions: HEK293 ACTOne CNG channel cells, membrane potential fluorescence; series mostly up to 22.9 µM
Method in brief: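 ACTOne HEK293 cells carry a modified cAMP-gated CNG channel and express endogenous PDE4; plated 1000 cells/well, compounds up to 22.9 uM final. Membrane-potential dye fluorescence (ex 535/em 590) was read; parental cells received 10 uM forskolin + 100 uM RO 20-1724.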

[16] = molecular target: Cytochrome P450 3A4 (Homo sapiens) (UniProt P08684); assay: qHTS Assay for Inhibitors and Substrates of Cytochrome P450 3A4 (AID 884); conditions: recombinant CYP3A4, Luciferin-PPXE luminescence; series mostly up to 57.1 µM; note: nearly all actives have a fitted effect of over 50% in size; note: potency is the fitted concentration of half-maximal effect
Method in brief: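 Luminescent readout of luciferin produced by CYP3A4 (20 nM) dealkylation of Luciferin-PPXE, 25 uM (its KM). NADPH-driven reaction ran 60 min at RT after 10 min compound preincubation; data scaled to 57 uM ketoconazole as 100% inhibition.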

[17] = molecular target: Cytochrome P450 2C19 (Homo sapiens) (UniProt P33261); assay: qHTS Assay for Inhibitors and Substrates of Cytochrome P450 2C19 (AID 899); conditions: recombinant CYP2C19, luciferin-H EGE luminescence; series mostly up to 57.1 µM; note: potency is the fitted concentration of half-maximal effect; nearly all actives have a fitted effect of over 60% in size
Method in brief: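 Signal comes from luciferase acting on luciferin released by CYP2C19-mediated hydroxylation of Luciferin-H EGE, 10uM (KM). Assay mix: 5nM enzyme, 50mM KPO4; 60 min at 37C with NADPH regeneration. Data normalized against 57uM ketoconazole.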

[18] = molecular target: Cytochrome P450 2C9 (Homo sapiens) (UniProt P11712); assay: qHTS Assay for Inhibitors and Substrates of Cytochrome P450 2C9 (AID 883); conditions: recombinant CYP2C9, luciferin-H luminescence, 60 min; series mostly up to 57.1 µM; note: potency is the fitted concentration of half-maximal effect; nearly all actives have a fitted effect of over 60% in size
Method in brief: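 Signal: luciferase luminescence reporting luciferin produced by CYP2C9. Conditions: 10nM enzyme, Luciferin-H 100uM at KM, 25mM KPO4, 37C, 60 min NADPH-driven reaction. Reference: 57uM sulphaphenazole as 100% inhibition.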

Glucocorticoid receptor (Homo sapiens), sequence (P04150 whole entry, looked up, the tested form may be a part): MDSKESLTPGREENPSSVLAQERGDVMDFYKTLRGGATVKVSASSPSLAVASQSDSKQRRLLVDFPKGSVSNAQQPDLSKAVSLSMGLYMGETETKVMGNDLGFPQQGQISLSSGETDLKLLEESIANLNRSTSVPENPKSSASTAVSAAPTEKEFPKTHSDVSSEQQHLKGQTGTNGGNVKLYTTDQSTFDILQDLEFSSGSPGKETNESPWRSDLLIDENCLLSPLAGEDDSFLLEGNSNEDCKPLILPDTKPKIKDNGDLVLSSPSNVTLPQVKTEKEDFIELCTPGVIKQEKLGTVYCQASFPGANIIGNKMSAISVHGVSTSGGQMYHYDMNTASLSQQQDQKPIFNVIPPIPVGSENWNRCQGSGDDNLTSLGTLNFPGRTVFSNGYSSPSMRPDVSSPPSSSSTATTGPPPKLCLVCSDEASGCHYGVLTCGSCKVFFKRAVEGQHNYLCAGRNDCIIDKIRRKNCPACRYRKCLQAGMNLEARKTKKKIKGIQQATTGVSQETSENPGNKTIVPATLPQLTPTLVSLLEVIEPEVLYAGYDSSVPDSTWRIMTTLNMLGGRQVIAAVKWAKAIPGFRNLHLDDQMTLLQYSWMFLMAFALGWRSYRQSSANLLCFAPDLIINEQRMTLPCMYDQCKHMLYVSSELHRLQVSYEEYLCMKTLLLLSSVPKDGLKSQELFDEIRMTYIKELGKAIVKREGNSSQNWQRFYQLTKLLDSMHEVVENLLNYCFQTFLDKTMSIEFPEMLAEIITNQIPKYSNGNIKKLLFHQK
Lysosomal acid glucosylceramidase (Homo sapiens), sequence (P04062 whole entry, looked up): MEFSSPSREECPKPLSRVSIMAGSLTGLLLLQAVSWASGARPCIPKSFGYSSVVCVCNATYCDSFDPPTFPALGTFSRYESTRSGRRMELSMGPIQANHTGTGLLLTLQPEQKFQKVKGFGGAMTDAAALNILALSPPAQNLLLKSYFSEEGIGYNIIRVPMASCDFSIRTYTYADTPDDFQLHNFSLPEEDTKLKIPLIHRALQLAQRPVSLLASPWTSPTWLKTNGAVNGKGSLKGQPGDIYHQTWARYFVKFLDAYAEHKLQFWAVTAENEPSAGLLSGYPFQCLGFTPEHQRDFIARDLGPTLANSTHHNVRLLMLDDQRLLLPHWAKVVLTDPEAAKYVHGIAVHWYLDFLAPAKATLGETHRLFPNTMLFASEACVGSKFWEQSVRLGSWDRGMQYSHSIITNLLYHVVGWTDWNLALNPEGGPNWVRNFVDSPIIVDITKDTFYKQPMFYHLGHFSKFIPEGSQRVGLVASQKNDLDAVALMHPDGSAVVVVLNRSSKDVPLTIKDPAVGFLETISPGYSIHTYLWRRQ
Dual specificity protein kinase CLK4 (Homo sapiens), sequence (Q9HAZ1 whole entry, looked up): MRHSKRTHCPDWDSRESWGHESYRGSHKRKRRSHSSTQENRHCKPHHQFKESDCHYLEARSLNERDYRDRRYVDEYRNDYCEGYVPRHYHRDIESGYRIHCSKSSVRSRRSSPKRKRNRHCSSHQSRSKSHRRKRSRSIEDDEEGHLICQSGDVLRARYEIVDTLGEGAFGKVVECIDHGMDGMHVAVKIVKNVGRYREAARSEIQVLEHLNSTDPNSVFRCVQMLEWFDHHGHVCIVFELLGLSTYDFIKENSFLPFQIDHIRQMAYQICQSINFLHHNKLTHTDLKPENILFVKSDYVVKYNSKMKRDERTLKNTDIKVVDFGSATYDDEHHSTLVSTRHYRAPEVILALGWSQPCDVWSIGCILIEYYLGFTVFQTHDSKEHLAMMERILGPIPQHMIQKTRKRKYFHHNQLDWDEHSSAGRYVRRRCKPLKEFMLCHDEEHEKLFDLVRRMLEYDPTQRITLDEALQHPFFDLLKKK
Ubiquitin carboxyl-terminal hydrolase 1 (Homo sapiens), sequence (O94782 whole entry, looked up): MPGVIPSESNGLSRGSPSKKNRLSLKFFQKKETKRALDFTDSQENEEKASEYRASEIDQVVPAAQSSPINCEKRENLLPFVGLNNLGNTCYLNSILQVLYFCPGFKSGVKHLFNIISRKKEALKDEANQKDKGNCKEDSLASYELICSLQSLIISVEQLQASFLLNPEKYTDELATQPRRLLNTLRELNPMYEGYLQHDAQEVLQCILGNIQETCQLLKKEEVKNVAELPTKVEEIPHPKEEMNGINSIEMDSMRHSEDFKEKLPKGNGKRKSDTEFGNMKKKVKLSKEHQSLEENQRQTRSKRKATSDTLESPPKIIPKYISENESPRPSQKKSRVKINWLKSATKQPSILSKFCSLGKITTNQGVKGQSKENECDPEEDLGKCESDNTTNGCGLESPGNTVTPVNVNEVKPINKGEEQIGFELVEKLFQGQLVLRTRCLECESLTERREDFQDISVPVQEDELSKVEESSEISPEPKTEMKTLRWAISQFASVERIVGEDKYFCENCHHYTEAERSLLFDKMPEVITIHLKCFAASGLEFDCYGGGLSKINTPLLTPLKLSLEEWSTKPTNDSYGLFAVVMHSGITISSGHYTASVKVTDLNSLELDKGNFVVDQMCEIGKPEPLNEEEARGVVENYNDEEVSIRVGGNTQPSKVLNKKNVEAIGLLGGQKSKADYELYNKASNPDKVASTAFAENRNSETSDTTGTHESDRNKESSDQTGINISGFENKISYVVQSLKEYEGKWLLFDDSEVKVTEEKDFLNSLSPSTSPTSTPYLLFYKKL
Cytochrome P450 3A4 (Homo sapiens), sequence (P08684 whole entry, looked up): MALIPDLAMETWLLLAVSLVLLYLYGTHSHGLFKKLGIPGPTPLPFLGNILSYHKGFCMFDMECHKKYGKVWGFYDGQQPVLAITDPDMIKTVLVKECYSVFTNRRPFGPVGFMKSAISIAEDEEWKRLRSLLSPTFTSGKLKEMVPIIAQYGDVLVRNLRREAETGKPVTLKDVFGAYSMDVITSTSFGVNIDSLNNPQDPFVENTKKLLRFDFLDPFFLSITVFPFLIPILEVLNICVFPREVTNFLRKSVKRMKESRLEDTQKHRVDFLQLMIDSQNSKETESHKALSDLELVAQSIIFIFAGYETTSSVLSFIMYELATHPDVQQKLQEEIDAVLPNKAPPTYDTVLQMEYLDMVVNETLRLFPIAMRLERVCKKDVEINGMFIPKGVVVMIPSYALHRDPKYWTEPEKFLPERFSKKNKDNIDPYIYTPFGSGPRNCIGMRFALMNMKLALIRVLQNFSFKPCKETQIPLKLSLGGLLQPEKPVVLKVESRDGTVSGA
Cytochrome P450 2C19 (Homo sapiens), sequence (P33261 whole entry, looked up): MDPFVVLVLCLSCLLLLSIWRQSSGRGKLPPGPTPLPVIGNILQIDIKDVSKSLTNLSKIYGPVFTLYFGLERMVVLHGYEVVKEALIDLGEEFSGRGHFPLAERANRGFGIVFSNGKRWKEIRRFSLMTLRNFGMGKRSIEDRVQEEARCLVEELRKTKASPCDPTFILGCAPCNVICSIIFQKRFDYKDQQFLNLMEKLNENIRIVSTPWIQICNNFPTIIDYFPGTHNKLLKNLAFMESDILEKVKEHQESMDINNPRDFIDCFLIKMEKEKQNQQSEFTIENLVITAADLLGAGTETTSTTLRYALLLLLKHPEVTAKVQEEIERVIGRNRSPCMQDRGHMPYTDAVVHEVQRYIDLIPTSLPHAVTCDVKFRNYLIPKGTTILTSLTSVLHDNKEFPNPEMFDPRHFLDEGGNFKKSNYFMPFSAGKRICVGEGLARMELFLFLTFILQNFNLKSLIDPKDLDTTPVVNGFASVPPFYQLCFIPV
Cytochrome P450 1A2 (Homo sapiens), sequence (P05177 whole entry, looked up): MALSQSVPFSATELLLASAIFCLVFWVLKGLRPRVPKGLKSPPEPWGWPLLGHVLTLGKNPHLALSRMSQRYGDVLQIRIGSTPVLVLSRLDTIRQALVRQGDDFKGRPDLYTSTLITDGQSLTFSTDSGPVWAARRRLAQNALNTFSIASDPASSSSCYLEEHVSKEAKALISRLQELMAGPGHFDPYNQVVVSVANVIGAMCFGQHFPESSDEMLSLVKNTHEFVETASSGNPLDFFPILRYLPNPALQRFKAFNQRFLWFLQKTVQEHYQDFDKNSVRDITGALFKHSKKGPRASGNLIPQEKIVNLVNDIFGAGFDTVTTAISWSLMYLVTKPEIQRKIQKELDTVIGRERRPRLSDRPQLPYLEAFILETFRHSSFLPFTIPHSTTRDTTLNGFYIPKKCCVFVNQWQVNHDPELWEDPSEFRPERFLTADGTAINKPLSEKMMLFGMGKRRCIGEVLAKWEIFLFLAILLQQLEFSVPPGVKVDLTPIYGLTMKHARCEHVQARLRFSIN
3',5'-cyclic-AMP phosphodiesterase 4B (Homo sapiens), sequence (Q07343 whole entry, looked up): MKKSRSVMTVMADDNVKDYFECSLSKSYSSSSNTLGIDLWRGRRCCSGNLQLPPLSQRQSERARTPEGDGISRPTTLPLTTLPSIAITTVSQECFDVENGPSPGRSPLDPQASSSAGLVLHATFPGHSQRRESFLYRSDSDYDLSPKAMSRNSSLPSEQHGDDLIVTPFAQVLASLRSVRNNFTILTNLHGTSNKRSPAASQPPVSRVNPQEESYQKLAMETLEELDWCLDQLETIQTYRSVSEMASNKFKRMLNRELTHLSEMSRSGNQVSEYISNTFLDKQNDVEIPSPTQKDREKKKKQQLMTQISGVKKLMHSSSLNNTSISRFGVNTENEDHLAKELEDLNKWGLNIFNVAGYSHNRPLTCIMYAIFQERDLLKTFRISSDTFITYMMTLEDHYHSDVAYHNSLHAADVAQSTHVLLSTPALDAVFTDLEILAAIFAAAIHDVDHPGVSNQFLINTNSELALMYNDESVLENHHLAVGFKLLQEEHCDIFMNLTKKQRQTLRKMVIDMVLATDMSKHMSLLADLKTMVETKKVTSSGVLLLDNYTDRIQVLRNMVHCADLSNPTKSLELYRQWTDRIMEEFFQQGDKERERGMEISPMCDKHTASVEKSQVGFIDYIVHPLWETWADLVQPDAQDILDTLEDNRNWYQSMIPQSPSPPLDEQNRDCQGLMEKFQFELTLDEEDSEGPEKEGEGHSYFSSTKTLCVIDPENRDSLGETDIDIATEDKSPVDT

Compound	Potency [1] [µM]	activity change, negative = inhibition [2] [%]	Potency [3]	activity change, negative = inhibition [4] [%]	activity, negative = inhibition [5] [%]	Potency [6] [µM]	Potency [7] [µM]	Potency [8]	Potency [9]	Potency [10]	Potency [11]	Potency [12]	Potency [13]	outcome [14]	Potency [15]	Potency [16]	Potency [17]	Potency [18]
CN(C)c1cc(-c2cccc(NS(C)(=O)=O)c2)ncn1	> 11.4	3.12	1.26 µM (active)	18.4	1.39	> 46	> 46	inactive	inactive	inactive	inactive	inactive	inactive	inactive	–	–	–	–
COc1cccc(Cn2c(=O)c(-c3ccc(Cl)cc3)nc3cnc(N4CCN(C)CC4)nc32)c1	> 11.4	17.8	inactive	23.1	4.58	> 9.22	> 46	inactive	15.8 µM (active)	inactive	inactive	inactive	–	inactive	inactive	inactive	–	–
CN(C)C(=O)c1ccc(-c2cncnc2NCc2cccnc2)cc1	> 11.4	22	5.01 µM (active)	3.94	17.6	> 46	> 46	inactive	inactive	inactive	inactive	inactive	–	inactive	inactive	5.01 µM (active)	2.51 µM (active)	–
CN(C)Cc1ccccc1-c1nc(NC2CC2)c2ccccc2n1	> 11.4	1.1	5.01 µM (active)	-22.4	7.64	> 46	> 46	inactive	inactive	inactive	inactive	inactive	inactive	inactive	–	–	–	–
CS(=O)(=O)Nc1cccc(-c2cncnc2NCc2ccccc2)c1	> 11.4	-1.31	25.1 µM (active)	3.36	-2.08	> 46	> 46	inactive	inactive	inactive	inactive	inactive	inactive	inactive	–	0.631 µM (active)	–	398 nM (active)
Cc1cnc(CNc2nc(-c3ccccc3C(F)(F)F)nc3ccccc23)cn1	> 11.4	-16.3	12.6 µM (active)	12.8	-2.08	> 46	> 46	inactive	inactive	inactive	inactive	inactive	–	inactive	inactive	5.01 µM (active)	–	–
CN(C)Cc1ccccc1-c1nccc(N(C)Cc2ccco2)n1	> 11.4	-20	7.94 µM (active)	-23.2	0.0679	> 46	> 46	inactive	inactive	inactive	inactive	inactive	inactive	inactive	–	–	–	–
COc1ccc(CNc2ccnc(-c3c(C)noc3C)n2)c(OC)c1	> 11.4	11.5	1.26 µM (active)	8.32	0.0565	> 46	> 46	inactive	inactive	inactive	inactive	inactive	–	inactive	–	2.51 µM (active)	1.58 µM (active)	–
Cc1ccccc1-c1cncnc1Nc1ccccc1	> 11.4	-10.9	15.8 µM (active)	-1.77	16	> 46	> 46	inactive	inactive	inactive	inactive	inactive	inactive	inactive	–	0.631 µM (active)	3.16 µM (active)	–
c1nc(NC2CC2)c2cc(-c3ccoc3)ccc2n1	> 11.4	-18	0.794 µM (active)	6.95	-16.7	> 46	> 46	inactive	inactive	0.794 µM (active)	0.708 µM (active)	178 nM (active)	inactive	inactive	–	–	–	–
CN(C)c1ccc(-c2cncnc2N(C)Cc2ccco2)cc1	> 11.4	-22.2	0.631 µM (active)	-8.48	-5.82	> 46	> 46	–	inactive	15.8 µM (active)	17.8 µM (active)	inactive	inactive	inactive	–	0.631 µM (active)	0.251 µM (active)	–
